Test results reported in PubChem BioAssay (EPA / NIEHS).
Results filed as inconclusive are left out. Activity calls are given as the source filed them. The calls were made as follows, unless noted: active = hit-call score of the fitted dose curve at least 0.9, where 1 is the maximum; inconclusive = response in the unintended direction; inactive = score below 0.9.

Legend:
[1] = TOX21_TR_RXR_BLA_Agonist_Followup_viability: Viability Assessment in the Tox21 Thyroid Hormone Receptor beta Retinoid X Receptor alpha (RXRa) Agonism Beta-lactamase (BLA) Follow-Up Assay (AID 2283970)
Outline: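 RXRa-UAS-bla HEK293T cells seeded at 2,500/well in phenol red-free DMEM with 2% charcoal-stripped FBS, exposed to compound 16h at 37C/5% CO2 in qHTS. Viability read by CellTiter-Glo ATP luminescence; bidirectional fitting against DMSO baseline, signal loss indicating cytotoxicity.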

[2] = target: rat Neonicotinoid receptor (NNR), Chrna7 (gene 25302) (UniProt Q05941); assay: NVS_LGIC_rNNR_BungSens: NovaScreen (NVS) Ligand-Gated Ion Channel Assay for rat Neonicotinoid receptor (NNR) (AID 2283315)
Outline: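 Radioligand displacement binding on rat cortical membranes, 2.5 h incubation, filtration and scintillation counting. Loss of specific binding fitted relative to DMSO.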

[3] = target: human CYP2D6, CYP2D6 (gene 1565) (UniProt P10635); assay: NVS_ADME_hCYP2D6: NovaScreen (NVS) CYP450-related Enzyme Activity (ADME) Assay for human CYP2D6 (AID 2283107)
Outline: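 Fluorescence intensity read 1 h post-dosing; insect-cell-expressed recombinant protein with fluorogenic substrate, no cells. Activity is scored as signal loss relative to acetonitrile baseline, first at a single 10 uM concentration in duplicate, then as concentration series for confirmed actives.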

[4] = TAMU_HCS_1.5hr_SingleDonor1434_Cytotoxicity: Cytotoxicity Assessment using High-content Screening (HCS) Fluorescent Imaging for the Texas A&M University (TAMU) 1.5-hr Human Induced Pluripotent Stem Cell (iPSC)-derived Cardiotoxicity Assay (AID 2284234)
Outline: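 Human iPSC-derived cardiomyocytes dosed at 0.2, 1, 10, 100 uM final (0.5% DMSO) for 90 min at 37 C. Hoechst 33342-stained nuclei counted by 10x high-content imaging; POD is EC10, a 10% drop in total cell count versus DMSO.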

[5] = target: guinea pig Leukotriene D4 Receptor (LTD4), CYSLTR1 (gene 100135514) (UniProt Q2NNR5); assay: NVS_GPCR_gLTD4: NovaScreen (NVS) G Protein-Coupled Receptor Assay for guinea pig Leukotriene D4 Receptor (LTD4) (AID 2283248)
Outline: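 Radioligand displacement on guinea pig lung membranes, 1 h incubation, filtration and scintillation counting; DMSO as negative control. Duplicate 25 uM primary screen, then singleton concentration-response up to 50 uM.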

DIO1 (gene 1733) = assay: CCTE_GLTED_hDIO1: CCTE's human Deiodinase 1 (DIO1) Inhibition Assay, Great Lakes Toxicology and Ecology Division (GLTED) Lab (AID 2283987);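 also: isolated human DIO1 enzyme in a cell-free setup rather than cells; enzyme activity read as free iodide liberated from substrate via Sandell-Kolthoff colorimetry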
Outline: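 Steps: human DIO1 enzyme plus test chemical, 3 h incubation; free iodide then quantified in a second Sandell-Kolthoff step by absorbance. DMSO served as negative control and baseline.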

DIO2 (gene 1734) = assay: CCTE_GLTED_hDIO2: CCTE's human Deiodinase 2 (DIO2) Inhibition Assay, Great Lakes Toxicology and Ecology Division (GLTED) Lab (AID 2284050)
Outline: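 Cell-free human DIO2 enzyme was incubated with test chemical for 3 h; iodide liberated from substrate was then quantified by the Sandell-Kolthoff reaction (absorbance), run in triplicate. Loss of signal versus DMSO baseline indicated inhibition.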

DIO3 (gene 1735) = assay: CCTE_GLTED_hDIO3: CCTE's human Deiodinase 3 (DIO3) Inhibition Assay, Great Lakes Toxicology and Ecology Division (GLTED) Lab (AID 2284055);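 also: potency is for inhibition seen as loss of released iodide signal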
Outline: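 Cell-free assay with human DIO3 enzyme produced by adenovirus expression; enzyme incubated with test chemical for 3 hours. Liberated iodide then measured by Sandell-Kolthoff absorbance; loss of signal versus DMSO baseline indicates inhibition, run in triplicate.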

[6] = system: Thyroperoxidase (TPO), gene 445522; assay: CCTE_Simmons_GUA_TPO: CCTE's Guaiacol Assay for Thyroperoxidase (TPO) Inhibition, Simmons Lab (AID 2283750)
Outline: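 Porcine thyroid microsomes (25 ug) in 200mM potassium phosphate, preincubated 30 s at 37C with compound (8 concentrations, 5 nM–87.5 uM) and 35mM guaiacol; 1mM H2O2 starts reaction. Absorbance change at 450nm over first 80 s; loss of signal versus DMSO, three replicates.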

[7] = CCTE_Deisenroth_H295R-HTRF_384WELL_ESTRADIOL: CCTE's H295R-HTRF Assay Evaluation of Estradiol Concentration, Deisenroth Lab (AID 2284361; active = hit-call score of the fitted dose curve at least 0.9, where 1 is the maximum; inactive = score below 0.9); conditions: actives raise or lower the signal
Outline: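 H295R cells exposed 48 h to chemicals at 0.001 - 100 uM final (nine points, triplicate); estradiol in conditioned medium measured by HTRF immunoassay, fitted bidirectionally versus DMSO. Viability by CellTiter-Glo on same plates.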

[8] = CCTE_Deisenroth_H295R-HTRF_384WELL_TESTOSTERONE: CCTE's H295R-HTRF Assay Evaluation of Testosterone Concentration, Deisenroth Lab (AID 2284373; active = hit-call score of the fitted dose curve at least 0.9, where 1 is the maximum; inactive = score below 0.9); conditions: actives raise or lower the signal
Outline: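 Secreted testosterone was quantified by HTRF immunoassay of medium from human adrenocortical H295R cells after 48 h chemical exposure at 0.001–100 uM final. Gain or loss was fitted against DMSO. ATP-based viability was read on matched wells, five experimental replicates.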

[9] = CCTE_Deisenroth_H295R-HTRF_384WELL_CTOX: Cytotoxicity Assessment in CCTE's H295R-HTRF Assay, Deisenroth Lab (AID 2284380)
Outline: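 H295R adrenocortical carcinoma cells plated 24 h, then exposed 48 h to nine-point series 0.001–100 uM final, triplicate, n=5. ATP measured by CellTiter-Glo 2.0 luminescence on same plates after medium collection; loss versus DMSO.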

[10] = target: Serine/threonine-protein phosphatase PP1-alpha catalytic subunit (Homo sapiens) (UniProt P62136); assay: NVS_ENZ_hPPP1CA: NovaScreen (NVS) Enzymatic Assay for human Protein Phosphatase 1 Aatalytic subunit Alpha (PPP1CA) (AID 2283200)
Outline: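 Recombinant enzyme activity read by fluorescence with electrophoretic mobility shift separating substrate from product, 1.33 h after dosing; loss of signal vs DMSO baseline. Primary screen in duplicate at 25 uM; actives retested in concentration-response up to 50 uM.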

[11] = target: human Protein Tyrosine Phosphatase Non-receptor Type 4 (PTPN4), PTPN4 (gene 5775) (UniProt P29074); assay: NVS_ENZ_hPTPN4: NovaScreen (NVS) Enzymatic Assay for human Protein Tyrosine Phosphatase Non-receptor Type 4 (PTPN4) (AID 2283208)
Outline: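 Cell-free assay of PTPN4 expressed in Sf9 cells, using a fluorescent substrate with product separated by mobility shift; read 1.33 h after dosing. Single-point screen at 25 uM, then concentration-response up to 50 uM. Loss of signal relative to DMSO.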

[12] = read-out: Tumor necrosis factor receptor superfamily member 6 (Homo sapiens) (UniProt P25445); assay: LTEA_HepaRG_FAS: Life Technologies and Expression Analysis (LTEA) Assay for Fas cell surface death receptor (FAS) using HepaRG (AID 2283447; active = hit-call score of the fitted dose curve at least 0.9, where 1 is the maximum; inactive = score below 0.9); conditions: mRNA level, 48 h; actives raise or lower the signal
Outline: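 Differentiated human HepaRG cells, pre-cultured 48 h, were exposed in duplicate for 48 h to 8-point half-log concentrations (top 100 uM, 0.5% DMSO) in serum-free induction medium; FAS mRNA measured by qRT-PCR, normalized to ACTB/GAPDH/POLR2A, bidirectional fit versus DMSO.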

[13] = read-out: Fatty acid synthase (Homo sapiens) (UniProt P49327); assay: LTEA_HepaRG_FASN: Life Technologies and Expression Analysis (LTEA) Assay for Fatty Acid Synthase (FASN) using HepaRG (AID 2283448; active = hit-call score of the fitted dose curve at least 0.9, where 1 is the maximum; inactive = score below 0.9); conditions: mRNA level, 48 h; actives raise or lower the signal
Outline: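 Differentiated human HepaRG cells were exposed for 48 h in serum-free induction medium to eight half-log concentrations up to 100 uM in 0.5% DMSO, in duplicate. FASN mRNA was quantified by TaqMan qRT-PCR, normalized to ACTB/GAPDH/POLR2A, and fitted bidirectionally against DMSO.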

[14] = read-out: Cyclin D2 (CCND2), CCND2 (gene 894); assay: LTEA_HepaRG_CCND2: Life Technologies and Expression Analysis (LTEA) Assay for Cyclin D2 (CCND2) using HepaRG (AID 2283449; active = hit-call score of the fitted dose curve at least 0.9, where 1 is the maximum; inactive = score below 0.9;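 also: CCND2 transcript measured by TaqMan qRT-PCR and normalised to three housekeeping genes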); conditions: mRNA level, 48 h; actives raise or lower the signal
Outline: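 Differentiated human HepaRG cells were exposed for 48 h in serum-free induction medium to eight half-log concentrations topping at 100 uM (0.5% DMSO vehicle). CCND2 mRNA was quantified by TaqMan qRT-PCR, normalised to ACTB, GAPDH and POLR2A, and fitted bidirectionally against DMSO.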

[15] = read-out: Cyclin Dependent Kinase Inhibitor 1A (CDKN1A), CDKN1A (gene 1026); assay: LTEA_HepaRG_CDKN1A: Life Technologies and Expression Analysis (LTEA) Assay for Cyclin Dependent Kinase Inhibitor 1A (CDKN1A) using HepaRG (AID 2283450; active = hit-call score of the fitted dose curve at least 0.9, where 1 is the maximum; inactive = score below 0.9); conditions: mRNA level, 48 h; actives raise or lower the signal
Outline: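 HepaRG, 48 h dosing, 8-pt half-log series from 100 uM top, 0.5% DMSO vehicle, duplicates. Readout: TaqMan qRT-PCR of CDKN1A transcript, housekeeping-normalized (ACTB, GAPDH, POLR2A). Up/down curve fit relative to DMSO.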

[16] = read-out: Cyclin D1 (CCND1), CCND1 (gene 595); assay: LTEA_HepaRG_CCND1: Life Technologies and Expression Analysis (LTEA) Assay for Cyclin D1 (CCND1) using HepaRG (AID 2283451; active = hit-call score of the fitted dose curve at least 0.9, where 1 is the maximum; inactive = score below 0.9); conditions: mRNA level, 48 h; actives raise or lower the signal
Outline: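 qRT-PCR (Fluidigm 96.96 array) read-out of transcript level, housekeeping-normalized (ACTB/GAPDH/POLR2A). HepaRG cells, 48 h chemical exposure, 8-point half-log series from 100 uM, 0.5% DMSO vehicle; gain or loss relative to DMSO baseline.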

[17] = read-out: catalase (CAT), CAT (gene 847); assay: LTEA_HepaRG_CAT: Life Technologies and Expression Analysis (LTEA) Assay for catalase (CAT) using HepaRG (AID 2283452; active = hit-call score of the fitted dose curve at least 0.9, where 1 is the maximum; inactive = score below 0.9); conditions: mRNA level, 48 h; actives raise or lower the signal
Outline: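 Differentiated HepaRG cells in serum-free induction medium were dosed 48 h in duplicate, eight half-log concentrations from 100 uM in 0.5% DMSO. Transcript measured by TaqMan qRT-PCR, normalised to ACTB/GAPDH/POLR2A, fitted bidirectionally against DMSO.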

Chain of human CYP2D6, CYP2D6 (gene 1565) (P10635 whole entry, looked up): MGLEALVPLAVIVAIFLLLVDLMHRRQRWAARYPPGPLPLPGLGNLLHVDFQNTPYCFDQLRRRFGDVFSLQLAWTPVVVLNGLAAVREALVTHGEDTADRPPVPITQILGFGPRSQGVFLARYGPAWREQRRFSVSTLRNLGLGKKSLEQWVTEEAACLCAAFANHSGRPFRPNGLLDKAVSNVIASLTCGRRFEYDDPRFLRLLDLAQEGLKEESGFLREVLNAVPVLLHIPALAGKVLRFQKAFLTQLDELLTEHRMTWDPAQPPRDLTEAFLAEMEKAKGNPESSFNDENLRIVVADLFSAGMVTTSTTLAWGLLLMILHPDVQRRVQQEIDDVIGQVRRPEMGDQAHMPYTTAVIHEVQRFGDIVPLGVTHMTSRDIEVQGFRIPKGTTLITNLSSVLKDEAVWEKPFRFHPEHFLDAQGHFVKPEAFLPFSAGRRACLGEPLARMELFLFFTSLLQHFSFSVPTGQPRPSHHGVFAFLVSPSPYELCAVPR
Chain of human Protein Tyrosine Phosphatase Non-receptor Type 4 (PTPN4), PTPN4 (gene 5775) (P29074 whole entry, looked up): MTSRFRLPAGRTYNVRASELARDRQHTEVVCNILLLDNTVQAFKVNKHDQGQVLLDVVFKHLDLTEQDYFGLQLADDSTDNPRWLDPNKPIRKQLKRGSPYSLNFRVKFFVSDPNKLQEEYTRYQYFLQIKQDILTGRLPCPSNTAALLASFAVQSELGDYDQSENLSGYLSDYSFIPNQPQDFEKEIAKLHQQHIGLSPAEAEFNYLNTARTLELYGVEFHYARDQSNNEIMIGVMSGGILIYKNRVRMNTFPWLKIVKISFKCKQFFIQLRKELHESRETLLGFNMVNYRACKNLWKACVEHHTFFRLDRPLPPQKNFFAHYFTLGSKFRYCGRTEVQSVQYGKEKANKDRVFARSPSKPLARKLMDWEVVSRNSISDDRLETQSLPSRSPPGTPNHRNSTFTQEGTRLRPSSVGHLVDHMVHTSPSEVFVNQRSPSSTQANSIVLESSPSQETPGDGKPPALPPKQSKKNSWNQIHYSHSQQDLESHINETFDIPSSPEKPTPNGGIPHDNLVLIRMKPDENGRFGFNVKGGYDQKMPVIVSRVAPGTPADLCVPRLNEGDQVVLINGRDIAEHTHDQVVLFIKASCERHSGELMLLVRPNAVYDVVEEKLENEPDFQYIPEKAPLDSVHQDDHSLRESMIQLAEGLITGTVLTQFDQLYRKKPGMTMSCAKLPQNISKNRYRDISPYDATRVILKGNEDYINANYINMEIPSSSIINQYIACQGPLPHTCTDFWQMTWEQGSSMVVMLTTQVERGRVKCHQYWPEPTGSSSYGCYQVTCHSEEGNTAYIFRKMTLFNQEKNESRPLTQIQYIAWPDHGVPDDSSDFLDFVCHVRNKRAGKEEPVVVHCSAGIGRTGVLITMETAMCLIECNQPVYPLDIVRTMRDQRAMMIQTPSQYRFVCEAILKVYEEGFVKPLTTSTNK
Chain of Fatty acid synthase (Homo sapiens) (P49327 whole entry, looked up): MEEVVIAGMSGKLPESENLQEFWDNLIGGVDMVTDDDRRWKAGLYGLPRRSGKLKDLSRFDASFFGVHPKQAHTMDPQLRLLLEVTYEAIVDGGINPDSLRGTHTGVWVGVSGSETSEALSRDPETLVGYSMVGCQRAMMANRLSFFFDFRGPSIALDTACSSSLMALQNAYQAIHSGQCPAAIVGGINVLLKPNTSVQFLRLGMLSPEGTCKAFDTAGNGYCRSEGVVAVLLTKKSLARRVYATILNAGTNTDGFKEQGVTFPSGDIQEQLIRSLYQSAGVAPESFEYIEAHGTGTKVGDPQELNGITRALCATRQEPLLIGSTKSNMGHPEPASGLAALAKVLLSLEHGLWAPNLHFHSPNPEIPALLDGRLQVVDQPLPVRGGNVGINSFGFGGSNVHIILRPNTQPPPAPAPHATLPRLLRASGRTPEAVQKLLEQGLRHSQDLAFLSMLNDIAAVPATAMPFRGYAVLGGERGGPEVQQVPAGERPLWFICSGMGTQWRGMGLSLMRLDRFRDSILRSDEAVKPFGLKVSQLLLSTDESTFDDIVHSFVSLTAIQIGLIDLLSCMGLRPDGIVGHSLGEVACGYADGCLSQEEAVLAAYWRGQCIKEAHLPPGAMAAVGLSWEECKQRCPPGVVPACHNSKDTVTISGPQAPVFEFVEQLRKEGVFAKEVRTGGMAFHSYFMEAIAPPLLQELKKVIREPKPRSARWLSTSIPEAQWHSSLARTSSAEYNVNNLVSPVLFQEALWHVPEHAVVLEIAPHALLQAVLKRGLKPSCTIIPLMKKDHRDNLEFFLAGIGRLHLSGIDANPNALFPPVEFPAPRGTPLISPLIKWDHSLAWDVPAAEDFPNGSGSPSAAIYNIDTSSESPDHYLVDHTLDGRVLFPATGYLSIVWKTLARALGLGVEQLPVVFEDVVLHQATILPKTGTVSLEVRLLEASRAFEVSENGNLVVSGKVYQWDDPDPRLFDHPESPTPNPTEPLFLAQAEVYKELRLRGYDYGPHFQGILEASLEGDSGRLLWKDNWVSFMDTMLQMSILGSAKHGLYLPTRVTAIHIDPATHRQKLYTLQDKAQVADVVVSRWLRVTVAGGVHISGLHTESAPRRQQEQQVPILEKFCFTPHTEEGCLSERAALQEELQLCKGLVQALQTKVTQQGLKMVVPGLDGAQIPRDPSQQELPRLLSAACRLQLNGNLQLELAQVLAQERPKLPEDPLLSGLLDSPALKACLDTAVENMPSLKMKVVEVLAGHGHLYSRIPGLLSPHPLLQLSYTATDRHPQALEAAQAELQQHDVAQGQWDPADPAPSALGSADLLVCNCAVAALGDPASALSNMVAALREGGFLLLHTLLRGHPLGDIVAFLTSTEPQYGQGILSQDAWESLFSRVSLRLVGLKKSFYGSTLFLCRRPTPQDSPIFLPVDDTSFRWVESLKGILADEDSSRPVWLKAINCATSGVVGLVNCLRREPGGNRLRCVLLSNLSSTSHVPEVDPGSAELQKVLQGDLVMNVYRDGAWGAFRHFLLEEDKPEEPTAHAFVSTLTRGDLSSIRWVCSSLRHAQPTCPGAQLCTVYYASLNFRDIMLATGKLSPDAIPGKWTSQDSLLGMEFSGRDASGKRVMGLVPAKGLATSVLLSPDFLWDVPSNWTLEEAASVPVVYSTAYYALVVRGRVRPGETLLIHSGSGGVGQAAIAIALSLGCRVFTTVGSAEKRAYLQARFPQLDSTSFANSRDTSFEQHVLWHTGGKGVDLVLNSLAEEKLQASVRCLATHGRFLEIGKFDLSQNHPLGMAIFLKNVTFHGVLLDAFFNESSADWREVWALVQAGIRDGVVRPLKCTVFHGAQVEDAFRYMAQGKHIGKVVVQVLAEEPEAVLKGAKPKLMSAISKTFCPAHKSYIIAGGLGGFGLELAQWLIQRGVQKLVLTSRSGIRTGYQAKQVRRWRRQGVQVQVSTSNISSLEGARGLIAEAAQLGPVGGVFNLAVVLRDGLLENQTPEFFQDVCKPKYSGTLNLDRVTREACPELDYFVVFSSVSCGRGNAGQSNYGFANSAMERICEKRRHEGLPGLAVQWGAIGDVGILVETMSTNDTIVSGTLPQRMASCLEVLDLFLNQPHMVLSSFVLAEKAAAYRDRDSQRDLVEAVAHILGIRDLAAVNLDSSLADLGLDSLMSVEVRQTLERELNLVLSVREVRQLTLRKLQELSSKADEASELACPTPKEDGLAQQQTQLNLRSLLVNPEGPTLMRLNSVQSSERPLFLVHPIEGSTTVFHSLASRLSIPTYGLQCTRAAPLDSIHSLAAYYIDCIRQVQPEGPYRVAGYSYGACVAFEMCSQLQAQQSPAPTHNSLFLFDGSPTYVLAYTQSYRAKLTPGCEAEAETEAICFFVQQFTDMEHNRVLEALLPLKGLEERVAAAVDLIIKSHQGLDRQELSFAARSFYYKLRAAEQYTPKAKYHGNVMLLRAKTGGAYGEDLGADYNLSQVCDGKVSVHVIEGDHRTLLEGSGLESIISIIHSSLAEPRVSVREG
Chain of Serine/threonine-protein phosphatase PP1-alpha catalytic subunit (Homo sapiens) (P62136 whole entry, looked up): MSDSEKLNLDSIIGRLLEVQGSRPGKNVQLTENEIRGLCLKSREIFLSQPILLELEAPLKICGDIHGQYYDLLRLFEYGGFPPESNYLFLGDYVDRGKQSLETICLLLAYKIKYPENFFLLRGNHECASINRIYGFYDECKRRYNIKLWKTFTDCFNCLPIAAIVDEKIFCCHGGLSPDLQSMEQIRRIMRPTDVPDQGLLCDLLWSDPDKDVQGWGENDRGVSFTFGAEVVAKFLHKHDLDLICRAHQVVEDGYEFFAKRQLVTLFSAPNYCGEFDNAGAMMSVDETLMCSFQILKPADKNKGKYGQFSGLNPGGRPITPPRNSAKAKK
Chain of guinea pig Leukotriene D4 Receptor (LTD4), CYSLTR1 (gene 100135514) (Q2NNR5 whole entry, looked up): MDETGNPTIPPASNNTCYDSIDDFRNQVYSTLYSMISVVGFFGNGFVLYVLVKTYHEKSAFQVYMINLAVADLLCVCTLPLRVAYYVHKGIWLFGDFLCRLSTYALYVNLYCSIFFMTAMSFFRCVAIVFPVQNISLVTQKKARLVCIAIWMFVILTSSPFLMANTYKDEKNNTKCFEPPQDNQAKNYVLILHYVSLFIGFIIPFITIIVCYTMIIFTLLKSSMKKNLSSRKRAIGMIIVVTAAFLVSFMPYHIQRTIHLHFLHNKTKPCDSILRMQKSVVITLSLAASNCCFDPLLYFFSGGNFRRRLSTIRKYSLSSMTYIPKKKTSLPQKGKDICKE

With `CC(C)CCCCCCCOC(=O)c1ccccc1C(=O)OCCCCCCCC(C)C` the outcome [1] was “inactive”.
For `CCc1cc(C)cc(CC)c1-c1c(OC(=O)C(C)(C)C)n2n(c1=O)CCOCC2`, the AC50 [2] was 6.11 µM (active).
In the case of `Nc1ccc(-c2ccc(N)c(N)c2)cc1N`, the AC50 [3] is reported as 4.48 µM (active).
With `O=C1C=CC(=O)C=C1` the outcome [4] was “inactive”.
With `S=c1[nH]c2ccccc2[nH]1` the outcome [5] was “inactive”.
In the case of `CCCCCCCCCCCCCCCC[N+](C)(C)C`, the AC50 (DIO1 (gene 1733)) is reported as 13.5 µM (active), the AC50 (DIO2 (gene 1734)) is reported as 19.8 µM (active) and the AC50 (DIO3 (gene 1735)) is reported as 1.56 µM (active).
With `Nc1ccccc1` the AC50 [6] was 9.69 µM (active).
In the case of `C[C@]12CC[C@H]3[C@@H](CC[C@@]45O[C@@H]4C(O)=C(C#N)C[C@]35C)[C@@H]1CC[C@@H]2O`, the AC50 [7] is reported as 3.06 µM (active), the AC50 [8] is reported as 19 µM (active) and the outcome [9] is reported as “inactive”.
In the case of `O=C(CCl)c1ccccc1`, the outcome [10] is reported as “inactive”, the outcome [11] is reported as “inactive” and the outcome [12] is reported as “inactive”. For the same compound, the outcome [13] was “inactive”, the outcome [14] was “inactive” and the outcome [15] was “inactive”. The outcome [16] was “inactive” and the outcome [17] was “inactive”.
